Among all 5,500 compounds or so, about 2,000 (36%) were called active. Not shown: some 18% with an inconclusive outcome. Rule as the data show it: active = normalized growth mostly below about 0.91 (no sharp cut-off); inconclusive = no clear call, values can overlap the other calls; inactive = mostly above about 0.92. Some of the results follow.
Assay: chemical genetic growth profiling, strain panel (AID 1159580);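 also: tested at 20 µM; growth read once vehicle control cultures reached saturation at 30 °C; 1 = growth at the plate median or of vehicle wells; lower values mean less growth of the strain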
Conditions: growth OD

Measured: normalized growth

Cc1cn([C@H]2C[C@H](N=[N+]=[N-])[C@@H](CO)O2)c(=O)[nH]c1=O
inactive: S. cerevisiae deletion strains, locus YJR066W, strain TOR1, stronger effect = lower value 0.932 | S. cerevisiae deletion strains, locus YKL009W, strain mrt4, stronger effect = lower value 0.995 | S. cerevisiae deletion strains, locus YKL068W, stronger effect = lower value 1.01 | S. cerevisiae deletion strains, locus YKL085W, strain MDH1 (second series), stronger effect = lower value 1.01 | S. cerevisiae deletion strains, locus YKL085W, strain MDH1, stronger effect = lower value 1.01 | S. cerevisiae deletion strains, locus YKL160W, strain elf1, stronger effect = lower value 0.975 | S. cerevisiae deletion strains, locus YKL190W, strain CNB1, stronger effect = lower value 1.01 | S. cerevisiae deletion strains, locus YKR001C, strain vps1, stronger effect = lower value 1.02 | S. cerevisiae deletion strains, locus YKR026C, strain gcn3, stronger effect = lower value 0.988 | S. cerevisiae deletion strains, locus YKR091W, strain srl3, stronger effect = lower value 0.999 | S. cerevisiae deletion strains, locus YLL001W, strain dnm1, stronger effect = lower value 0.978 | S. cerevisiae deletion strains, locus YLL026W, stronger effect = lower value 0.996 | S. cerevisiae deletion strains, locus YLL041C, strain sdh2, stronger effect = lower value 0.993 | S. cerevisiae deletion strains, locus YLR027C, strain aat2, stronger effect = lower value 0.99 | S. cerevisiae deletion strains, locus YLR039C, strain RIC1, stronger effect = lower value 0.989 | S. cerevisiae deletion strains, locus YLR058C, strain SHM2, stronger effect = lower value 1.01 | S. cerevisiae deletion strains, locus YLR102C, strain apc9, stronger effect = lower value 1.01 | S. cerevisiae deletion strains, locus YLR113W, strain HOG1, stronger effect = lower value 0.936 | S. cerevisiae deletion strains, locus YLR221C, strain rsa3, stronger effect = lower value 1.02 | S. cerevisiae deletion strains, locus YLR258W, strain gsy2, stronger effect = lower value 0.97 | S. cerevisiae deletion strains, locus YLR262C, strain YPT6 (second series), stronger effect = lower value 0.998 | S. cerevisiae deletion strains, locus YLR262C, strain YPT6, stronger effect = lower value 1.01 | S. cerevisiae deletion strains, locus YLR268W, strain sec22, stronger effect = lower value 1 | S. cerevisiae deletion strains, locus YLR320W, strain mms22, stronger effect = lower value 0.981 | S. cerevisiae deletion strains, locus YLR330W, strain CHS5, stronger effect = lower value 1 | S. cerevisiae deletion strains, locus YLR342W, strain FKS1 (second series), stronger effect = lower value 0.991 | S. cerevisiae deletion strains, locus YLR342W, strain FKS1, stronger effect = lower value 1.01 | S. cerevisiae deletion strains, locus YLR357W, strain rsc2, stronger effect = lower value 0.935 | S. cerevisiae deletion strains, locus YLR370C, strain arc18, stronger effect = lower value 0.98 | S. cerevisiae deletion strains, locus YLR371W, strain rom2, stronger effect = lower value 1.01 | S. cerevisiae deletion strains, locus YLR384C, strain iki3, stronger effect = lower value 1 | S. cerevisiae deletion strains, locus YLR418C, strain cdc73, stronger effect = lower value 1.04 | S. cerevisiae deletion strains, locus YML016C, strain PPZ1, stronger effect = lower value 1 | S. cerevisiae deletion strains, locus YML032C, strain rad52, stronger effect = lower value 1.01 | S. cerevisiae deletion strains, locus YML120C, strain ndi1, stronger effect = lower value 1.01 | S. cerevisiae deletion strains, locus YML124C, strain tub3, stronger effect = lower value 1.01 | S. cerevisiae deletion strains, locus YMR058W, strain fet3, stronger effect = lower value 1.02 | S. cerevisiae deletion strains, locus YMR078C, strain ctf18, stronger effect = lower value 1 | S. cerevisiae deletion strains, locus YMR125W, strain sto1, stronger effect = lower value 0.999 | S. cerevisiae deletion strains, locus YMR129W, stronger effect = lower value 0.99 | S. cerevisiae deletion strains, locus YMR205C, strain PFK2, stronger effect = lower value 0.975 | S. cerevisiae deletion strains, locus YMR223W, strain ubp8, stronger effect = lower value 1 | S. cerevisiae deletion strains, locus YMR231W, strain pep5, stronger effect = lower value 1 | S. cerevisiae deletion strains, locus YMR263W, strain SAP30, stronger effect = lower value 1.01 | S. cerevisiae deletion strains, locus YMR307W, strain GAS1, stronger effect = lower value 1.02 | S. cerevisiae deletion strains, locus YNL067W, strain RPL9B, stronger effect = lower value 1.02 | S. cerevisiae deletion strains, locus YNL071W, strain lat1, stronger effect = lower value 1.01 | S. cerevisiae deletion strains, locus YNL153C, strain GIM3, stronger effect = lower value 1 | S. cerevisiae deletion strains, locus YNL183C, strain NPR1, stronger effect = lower value 0.911 | S. cerevisiae deletion strains, locus YNL209W, strain ssb2, stronger effect = lower value 0.994 | S. cerevisiae deletion strains, locus YNL233W, strain BNI4, stronger effect = lower value 0.991 | S. cerevisiae deletion strains, locus YNL248C, strain rpa49, stronger effect = lower value 0.981 | S. cerevisiae deletion strains, locus YNL250W, strain rad50, stronger effect = lower value 1.02 | S. cerevisiae deletion strains, locus YNL271C, strain bni1, stronger effect = lower value 1.02 | S. cerevisiae deletion strains, locus YNL298W, strain CLA4, stronger effect = lower value 1.02 | S. cerevisiae deletion strains, locus YNL307C, strain MCK1, stronger effect = lower value 1.01 | S. cerevisiae deletion strains, locus YNL322C, strain KRE1 (second series), stronger effect = lower value 0.972 | S. cerevisiae deletion strains, locus YNL322C, strain KRE1, stronger effect = lower value 1 | S. cerevisiae deletion strains, locus YNR049C, strain mso1, stronger effect = lower value 0.996 | S. cerevisiae deletion strains, locus YNR052C, strain pop2, stronger effect = lower value 1.01 | S. cerevisiae deletion strains, locus YOL006C, strain TOP1, stronger effect = lower value 1 | S. cerevisiae deletion strains, locus YOL012C, strain htz1 1.05 | S. cerevisiae deletion strains, locus YOL147C, strain pex11, stronger effect = lower value 1.01 | S. cerevisiae deletion strains, locus YOR001W, strain rrp6, stronger effect = lower value 1.02 | S. cerevisiae deletion strains, locus YOR061W, strain CKA2, stronger effect = lower value 1.01 | S. cerevisiae deletion strains, locus YOR069W, strain VPS5, stronger effect = lower value 1.01 | S. cerevisiae deletion strains, locus YOR070C, strain gyp1, stronger effect = lower value 0.998 | S. cerevisiae deletion strains, locus YOR080W, strain dia2, stronger effect = lower value 0.999 | S. cerevisiae deletion strains, locus YOR083W, strain WHI5, stronger effect = lower value 0.946 | S. cerevisiae deletion strains, locus YOR106W, strain vam3, stronger effect = lower value 0.999 | S. cerevisiae deletion strains, locus YOR136W, strain idh2, stronger effect = lower value 1.02 | S. cerevisiae deletion strains, locus YOR144C, strain elg1, stronger effect = lower value 1.01 | S. cerevisiae deletion strains, locus YOR184W, strain ser1, stronger effect = lower value 1.01 | S. cerevisiae deletion strains, locus YOR231W, strain MKK1, stronger effect = lower value 0.982 | S. cerevisiae deletion strains, locus YOR265W, strain rbl2, stronger effect = lower value 1.01 | S. cerevisiae deletion strains, locus YOR270C, strain vph1, stronger effect = lower value 1.06 | S. cerevisiae deletion strains, locus YOR290C, strain snf2, stronger effect = lower value 0.993 | S. cerevisiae deletion strains, locus YOR316C, strain cot1, stronger effect = lower value 1.01 | S. cerevisiae deletion strains, locus YPL051W, strain arl3, stronger effect = lower value 0.985 | S. cerevisiae deletion strains, locus YPL055C, strain LGE1, stronger effect = lower value 1.03 | S. cerevisiae deletion strains, locus YPL078C, strain atp4, stronger effect = lower value 0.99 | S. cerevisiae deletion strains, locus YPL106C, strain sse1, stronger effect = lower value 0.94 | S. cerevisiae deletion strains, locus YPL240C, strain hsp82, stronger effect = lower value 0.994 | S. cerevisiae deletion strains, locus YPL241C, strain CIN2, stronger effect = lower value 1 | S. cerevisiae deletion strains, locus YPL256C, strain CLN2, stronger effect = lower value 0.942 | S. cerevisiae deletion strains, locus YPR119W, strain clb2, stronger effect = lower value 1.01 | S. cerevisiae deletion strains, locus YPR141C, strain kar3, stronger effect = lower value 1.01 | S. cerevisiae deletion strains, locus YPR163C, strain tif3, stronger effect = lower value 1.01 | S. cerevisiae deletion strains, locus YPR167C, strain met16, stronger effect = lower value 1.01 | S. cerevisiae deletion strains, strain wtn01, stronger effect = lower value 1.01 | S. cerevisiae strains, strain wild type, stronger effect = lower value 1
